Test results: PubChem BioAssay (NCATS)
Results filed as inconclusive are left out. Calls of active or inactive are those of the source. The call rests on the fitted dose curve; in most records, active means well fitted inhibition curve with a large enough effect; inconclusive means small, poorly fitted or top-dose-only effect; inactive means flat fitted curve, though single readings scatter.

Assays:
Assay in all cases: qHTS profiling for inhibitors of Plasmodium falciparum proliferation (AID 504749); further: nearly all actives have a fitted effect of over 60% in size
Conditions in all cases: P. falciparum in erythrocytes, SYBR Green DNA, 72 h; series mostly up to 28.7 µM
ATS95 = test system: ATS95
Method in brief: (§1)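 Readout was DNA-dye fluorescence from lysed cultures, ex 485/em 535 nm. Parasitized red cells had grown 72 h with compound; data scaled between 0.29 uM artemisinin and DMSO wells and corrected using vehicle-only plates.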

C2A = test system: C2A
Method in brief: as §1

CP215 = test system: CP215
Method in brief: as §1

CP217 = test system: CP217
Method in brief: as §1

CP250 = test system: CP250
Method in brief: as §1

CP252 = test system: CP252
Method in brief: as §1

CP256 = test system: CP256
Method in brief: as §1

CP262 = test system: CP262
Method in brief: as §1

CP265 = test system: CP265
Method in brief: as §1

CP266 = test system: CP266
Method in brief: as §1

CP268 = test system: CP268
Method in brief: as §1

CP269 = test system: CP269
Method in brief: as §1

CP325 = test system: CP325
Method in brief: as §1

CP329 = test system: CP329
Method in brief: as §1

CP335 = test system: CP335
Method in brief: as §1

ECU = test system: ECU
Method in brief: as §1

P93_24 = test system: P93_24
Method in brief: as §1

PAD = test system: PAD
Method in brief: as §1

PC26 = test system: PC26
Method in brief: as §1

SC27B = test system: SC27B
Method in brief: as §1

Measured: Potency

CC(=O)[C@H]1CC[C@H]2C3CC=C4C[C@@H](O)CC[C@]4(C)C3CC[C@]12C (stereo not given in full)
inactive: ATS95 | C2A | CP215 | CP217 | CP250 | CP252 | CP256 | CP262 | CP265 | CP266 | CP268 | CP269 | CP325 | CP329 | CP335 | ECU | P93_24 | PAD | PC26 | SC27B

C/C=C1\C2C=C(C)CC1(N)c1ccc(=O)[nH]c1C2 (stereo not given)
inactive: ATS95 | C2A | CP215 | CP217 | CP250 | CP252 | CP256 | CP262 | CP265 | CP266 | CP268 | CP269 | CP325 | CP329 | CP335 | ECU | P93_24 | PAD | PC26 | SC27B
